# Laboratory results published in PubChem BioAssay (EPA / NIEHS).
# Inconclusive results are not listed. The source made the active and inactive calls. How the source made its calls, unless noted: active means hit-call score of the fitted dose curve at least 0.9, where 1 is the maximum; inactive means score below 0.9.
# Legend:
# [1] = CCTE_Shafer_MEA_dev_active_electrodes_number: CCTE's Neural Network Formation Assay for Number of Active Electrodes, Shafer Lab (AID 2284040; active means hit-call score of the fitted dose curve at least 0.9, where 1 is the maximum;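 on AC50: potency for loss of active electrodes versus DMSO so lower counts are hits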)
# Method in brief: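 Primary rat cortical neurons on 16-electrode MEA wells, exposed from day 0 through day 12 with compound renewed at DIV 5 and 9 feeds. Active electrodes (mean firing ≥5 spikes/min) counted at DIV 5, 7, 9, 12; trapezoidal AUC across days, loss-of-signal versus DMSO.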
# [2] = CCTE_Shafer_MEA_dev_burst_rate: CCTE's Neural Network Formation Assay for Burst Rate, Shafer Lab (AID 2284042);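 on AC50: potency for loss of burst rate below DMSO control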
# Method in brief: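 Primary rat cortical neurons on PEI-coated 48-well MEA plates (laminin added with cells at plating) (16 electrodes/well), exposed from plating to day 12, dosing renewed at DIV 5 and 9. Burst rate averaged over active electrodes, recorded DIV 5, 7, 9, 12, summarized as AUC; loss versus DMSO.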
# [3] = CCTE_Shafer_MEA_dev_per_burst_interspike_interval: CCTE's Neural Network Formation Assay for Burst Interspike Interval, Shafer Lab (AID 2284044);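 on AC50: potency for a decrease of within-burst interspike interval below DMSO level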
# Method in brief: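 Readout is the average time between spikes inside single-electrode bursts, taken as a well mean across bursting electrodes. Cortical neurons from rat developed networks on MEA plates under continuous 12-day exposure; recordings on days 5, 7, 9 and 12 were integrated by trapezoidal AUC.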
# [4] = CCTE_Shafer_MEA_dev_burst_duration_mean: CCTE's Neural Network Formation Assay for Mean Burst Duration, Shafer Lab (AID 2284045);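 on AC50: curve fitted for loss meaning shorter burst duration than DMSO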
# Method in brief: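 Primary rat cortical neurons on PEI-coated 16-electrode MEA wells, exposed from plating through day 12 with compound renewed at DIV 5 and 9; spontaneous activity recorded days 5, 7, 9, 12. Well-mean burst duration collapsed as trapezoidal AUC, fitted for loss versus DMSO.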
# [5] = CCTE_Shafer_MEA_dev_interburst_interval_mean: CCTE's Neural Network Formation Assay for Mean Interburst Interval, Shafer Lab (AID 2284046);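 further: well-mean interburst interval of bursting electrodes as AUC over four recording days; curve fitted for decrease in interburst interval relative to DMSO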
# Method in brief: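 Recordings on days 5, 7, 9 and 12 give well-mean interburst interval across actively bursting electrodes, summarized as area under the curve. Cultures: rat cortical neurons, continuous exposure from day 0, compound renewed at feeds; decrease analyzed versus DMSO.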
# [6] = CCTE_Shafer_MEA_dev_inter_network_spike_interval_mean: CCTE's Neural Network Formation Assay for Mean Inter-network Spike Interval, Shafer Lab (AID 2284047)
# Method in brief: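 Primary rat cortical neurons on 16-electrode MEA wells, exposed from plating day 0 through DIV 12, compound renewed at DIV 5 and 9 media changes. Mean interval between network-spike peaks recorded DIV 5, 7, 9, 12; collapsed as trapezoidal AUC, fitted downward versus DMSO.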
# [7] = CCTE_Shafer_MEA_dev_network_spike_number: CCTE's Neural Network Formation Assay for Number of Network Spikes, Shafer Lab (AID 2284048);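 on AC50: fit as a loss of signal meaning fewer network spikes than DMSO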
# Method in brief: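 Primary rat cortical neurons were seeded at 1.5 x 10^5 cells/well on PEI-coated 16-electrode MEA wells with laminin, exposed from plating day 0, compound renewed at DIV 5 and 9. Network spikes were recorded on days 5, 7, 9, 12 and summarized as trapezoidal AUC versus DMSO.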
# [8] = CCTE_Shafer_MEA_dev_network_spike_peak: CCTE's Neural Network Formation Assay for Mean Number of Electrodes in Network Spike, Shafer Lab (AID 2284049);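 on AC50: fitted for loss of signal meaning fewer electrodes in network spikes than DMSO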
# Method in brief: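 Continuous 12-day exposure of rat cortical cultures, starting at plating, on MEA plates. Endpoint: electrodes participating in network-spike peaks, AUC across DIV 5–12, DMSO as negative control.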
# [9] = CCTE_Deisenroth_AIME_384WELL_CTox_Inactive: Cytotoxicity Assessment (CTOX) in CCTE's 384-well Estrogen Receptor Transactivation Assay without AIME metabolic competence (metabolism negative), Deisenroth Lab (AID 2284039; active means hit-call score of the fitted dose curve at least 0.9, where 1 is the maximum;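 further: cell viability via live-cell protease substrate cleaved to fluorescent probe; cells exposed 24 h to medium preincubated 2 h with alginate-water beads without S9; loss of fluorescence signal means loss of viability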)
# Method in brief: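 VM7Luc4E2 cells, metabolism-negative arm: test chemicals (0.002–200 uM, 10 points) pre-incubated 2 h with alginate-water microspheres, then medium transferred to cells for 24 h. Viability read as protease-substrate cleavage to fluorescent probe; loss-of-signal, bidirectional fitting.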
# [10] = molecular target: Estrogen receptor (Homo sapiens) (UniProt P03372); assay: CCTE_Deisenroth_AIME_384WELL_LUC_Shift: CCTE's 384-well Estrogen Receptor Transactivation Assay with AIME metabolic competence data shift (ERTA luciferase; difference in metabolism positive and negative), Deisenroth Lab (AID 2284041);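 further: shift is response with S9 minus without S9 so positive means metabolism raised ER signal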
# Estrogen receptor (Homo sapiens), sequence (P03372 whole entry, looked up): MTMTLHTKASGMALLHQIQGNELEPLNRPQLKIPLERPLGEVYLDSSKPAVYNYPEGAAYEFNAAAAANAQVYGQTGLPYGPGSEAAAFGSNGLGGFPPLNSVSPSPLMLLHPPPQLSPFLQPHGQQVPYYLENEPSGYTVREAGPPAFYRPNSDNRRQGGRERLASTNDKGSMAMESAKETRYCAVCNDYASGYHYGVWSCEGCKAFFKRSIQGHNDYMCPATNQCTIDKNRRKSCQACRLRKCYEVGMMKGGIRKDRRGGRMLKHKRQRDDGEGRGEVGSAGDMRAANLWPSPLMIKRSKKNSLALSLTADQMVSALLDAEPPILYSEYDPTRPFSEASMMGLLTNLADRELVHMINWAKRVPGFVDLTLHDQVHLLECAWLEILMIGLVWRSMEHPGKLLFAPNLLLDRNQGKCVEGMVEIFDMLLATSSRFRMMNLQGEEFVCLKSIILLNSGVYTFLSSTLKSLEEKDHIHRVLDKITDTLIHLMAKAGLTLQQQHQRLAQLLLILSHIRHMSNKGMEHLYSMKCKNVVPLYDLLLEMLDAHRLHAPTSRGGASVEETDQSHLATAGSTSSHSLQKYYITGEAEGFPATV
# Method in brief: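 Here, parent compounds undergo 2 h phase I metabolism by PB/BNF-induced rat S9 before 24 h transactivation in VM7Luc4E2 cells; the curve models S9-positive minus S9-negative response over a 10-point series.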
smiles,measurement,setting,value
OC(Cc1ccccc1Cl)(Cn1[nH]cnc1=S)C1(Cl)CC1 (stereo unspecified),AC50,[1],37.1 µM (active)
same,AC50,[2],29.4 µM (active)
same,AC50,[3],11.2 µM (active)
same,outcome,[4],inactive
same,AC50,[5],82.5 µM (active)
same,outcome,[6],inactive
same,AC50,[7],24.4 µM (active)
same,AC50,[8],50 µM (active)
CCOc1ccc(N)cc1,outcome,[9],inactive
same,outcome,[10],inactive
O=S1(=O)OC(c2cc(Br)c(O)c(Br)c2)(c2cc(Br)c(O)c(Br)c2)c2ccccc21,outcome,[9],inactive
same,outcome,[10],inactive
CCN(CCO)CCO,outcome,[9],inactive
same,outcome,[10],inactive
COc1ccccc1N,outcome,[9],inactive
C=CC(F)(C(F)(F)F)C(F)(F)C(F)(F)F (stereo unspecified),outcome,[2],inactive
same,outcome,[3],inactive
same,outcome,[4],inactive
same,outcome,[5],inactive
same,outcome,[6],inactive
same,outcome,[7],inactive
same,outcome,[8],inactive
Cc1cc(C(F)(C(F)(F)F)C(F)(F)F)ccc1NC(=O)c1cccc(I)c1C(=O)NC(C)(C)CS(C)(=O)=O,AC50,[1],11.3 µM (active)
same,outcome,[2],inactive
same,outcome,[3],inactive
same,outcome,[4],inactive
same,AC50,[5],6.7 µM (active)
same,outcome,[6],inactive
same,outcome,[7],inactive
same,AC50,[8],18 µM (active)
CC1(C)[C@H](C(=O)O[C@H](C#N)c2cccc(Oc3ccccc3)c2)[C@@H]1/C=C(\Cl)C(F)(F)F,AC50,[1],12.9 µM (active)
same,outcome,[2],inactive
same,outcome,[3],inactive
same,outcome,[4],inactive
same,outcome,[5],inactive
same,outcome,[6],inactive
same,AC50,[7],1.35 µM (active)
same,AC50,[8],8.95 µM (active)
CC(C)O.CC(C)O.OCCN(CCO)CCO.OCCN(CCO)CCO.[Ti],outcome,[9],inactive
CC(=Cc1ccccc1)[N+](=O)[O-],outcome,[10],inactive
CS(=O)(=O)c1ccc(C(=O)C2C(=O)CCCC2=O)c(Cl)c1COCC(F)(F)F,outcome,[2],inactive
same,outcome,[3],inactive
same,outcome,[4],inactive
same,outcome,[5],inactive
same,outcome,[6],inactive
same,outcome,[7],inactive
same,outcome,[8],inactive
Cc1cc(Cl)ccc1OC(C)C(=O)O (stereo unspecified),outcome,[10],inactive
Clc1cccc(Cl)c1,outcome,[9],inactive
CNC(=O)CSP(=O)(OC)OC,outcome,[1],inactive
same,outcome,[2],inactive
same,outcome,[3],inactive
same,outcome,[4],inactive
same,outcome,[5],inactive
same,outcome,[6],inactive
same,outcome,[7],inactive
same,outcome,[8],inactive
CCOCn1c(-c2ccc(Cl)cc2)c(C#N)c(Br)c1C(F)(F)F,AC50,[1],4.74 µM (active)
same,AC50,[2],4.86 µM (active)
same,AC50,[3],1.61 µM (active)
same,AC50,[4],2.71 µM (active)
same,AC50,[5],6.29 µM (active)
same,outcome,[6],inactive
same,AC50,[7],7.36 µM (active)
same,AC50,[8],8.42 µM (active)
O=C(O)COc1ccc(Cl)cc1,outcome,[9],inactive
same,outcome,[10],inactive
CN(C)C(=S)S,outcome,[9],inactive
Oc1cc(Cl)c(Cl)cc1Cl,outcome,[9],inactive
NC(=O)c1ccc(N)nc1,AC50,[1],6.3 µM (active)
same,AC50,[2],8.62 µM (active)
same,AC50,[3],8.19 µM (active)
same,AC50,[4],8.66 µM (active)
same,AC50,[5],3.16 µM (active)
same,outcome,[6],inactive
same,AC50,[7],7.35 µM (active)
same,AC50,[8],4.53 µM (active)
CNC(=O)O/N=C/C(C)(C)S(C)(=O)=O,outcome,[9],inactive
same,outcome,[10],inactive
CC(=O)C(F)(F)C(F)(F)F,outcome,[2],inactive
same,outcome,[3],inactive
same,outcome,[4],inactive
same,outcome,[5],inactive
same,outcome,[6],inactive
same,outcome,[7],inactive
same,outcome,[8],inactive
C=CCOC(F)(C(F)(F)F)C(F)(F)F,outcome,[1],inactive
same,outcome,[2],inactive
same,outcome,[3],inactive
same,outcome,[4],inactive
same,outcome,[5],inactive
same,outcome,[6],inactive
same,outcome,[7],inactive
same,AC50,[8],0.0255 µM (active)
N#CCC#N,outcome,[9],inactive
same,outcome,[10],inactive
Cc1cc(Cl)ccc1OCCCC(=O)O,outcome,[9],inactive
CCC[CH2][Sn]([Cl])([Cl])[CH2]CCC,AC50,[9],9.65 µM (active)
same,outcome,[10],inactive
Cc1ccccc1OP(=O)(Oc1ccccc1C)Oc1ccccc1C,AC50,[1],20.2 µM (active)
same,outcome,[2],inactive
same,outcome,[3],inactive
same,outcome,[4],inactive
same,AC50,[5],15 µM (active)
same,outcome,[6],inactive
same,outcome,[7],inactive
same,AC50,[8],18.7 µM (active)
N#CS,outcome,[9],inactive
CC(C)[C@@H](Nc1ccc(C(F)(F)F)cc1Cl)C(=O)OC(C#N)c1cccc(Oc2ccccc2)c1 (stereo partly specified),AC50,[1],14.5 µM (active)
same,outcome,[2],inactive
same,outcome,[3],inactive
same,outcome,[4],inactive
same,outcome,[5],inactive
same,outcome,[6],inactive
same,outcome,[7],inactive
same,AC50,[8],20.9 µM (active)
FC(F)OCC(F)(F)C(F)(F)F,outcome,[1],inactive
same,outcome,[2],inactive
same,outcome,[3],inactive
same,outcome,[4],inactive
same,outcome,[5],inactive
same,outcome,[6],inactive
same,outcome,[7],inactive
same,outcome,[8],inactive
CC(F)(F)CC(F)(F)F,outcome,[2],inactive
same,outcome,[3],inactive
same,outcome,[4],inactive
same,outcome,[5],inactive
same,outcome,[6],inactive
same,outcome,[7],inactive
same,outcome,[8],inactive
CCCCCCCCCCCCc1cccc(S(=O)(=O)O)c1,outcome,[9],inactive
O=S(=O)(F)C(F)(F)C(F)(F)C(F)(F)C(F)(F)F,outcome,[1],inactive
same,outcome,[2],inactive
same,outcome,[3],inactive
same,outcome,[4],inactive
same,outcome,[5],inactive
same,outcome,[6],inactive
same,outcome,[7],inactive
same,outcome,[8],inactive
N#Cc1cccnc1,outcome,[10],inactive
